Growth inhibition data for 40 compounds are collected here from PubChem BioAssay (NCI).

This is part of a sample that, as a whole, favours compounds with a hit. Of some 79,000 tested, about 15% had one in any assay. Calls of active or inactive are those of the source. Rule as the data show it: active = growth inhibition above about 70%; inactive = the rest.

The experiment in a line: NCI Yeast Anticancer Drug Screen. Data for the cln2 rad14 strain (AID 165).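 Also: 0% = growth equal to vehicle treated cultures.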 Conditions: S. cerevisiae cln2 rad14 strain, at 50.0 µM (retest, dose inferred, filed as 5.0), active compounds read high. The essentials:
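Strain: cln2 rad14 yeast, altered in cell cycle control and DNA damage repair. Read-out: growth inhibition vs vehicle.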
Turning to `CCCCCCCCCC1OCC(C)O1` (stereo not given), the growth inhibition is 17% (inactive).
For `O=[N+]([O-])c1ccc2c(c1)/C(=C/c1ccc(O)cc1)c1ccccc1-2`, the growth inhibition is 84% (active).
On to `COc1cc2c(cc1OC(C)=O)C(=O)C(Br)(Br)CCC2`, for which the growth inhibition is 98% (active).
With `COC(=O)c1cc2c(oc1=O)-c1ccccc1N(C=O)C2` the figure was -9% (inactive).
With `CC(=O)Nc1ccc(S(=O)(=O)/N=C2\C=CC(=O)c3ccccc32)cc1`, the growth inhibition was -6% (inactive).
`C/C(=N/NC(=S)N(C)C)c1ccccc1O`: the growth inhibition is 3% (inactive).
Consider `CC(CN(C)C)C(=O)/C=C/c1c(Cl)cccc1Cl` (stereo not given), for which the growth inhibition was 44% (inactive).
Take `N#CC(O)C(Br)(Br)Br` (stereo not given): the growth inhibition was 18% (inactive).
`C=Cc1cc(N=Nc2ccc([N+](=O)[O-])cc2)ccc1N(C)C`: the growth inhibition is -15% (inactive).
`Cc1cccnc1NC(=S)Nc1ccccc1Cl`: the growth inhibition is 99% (active).
With `O=C1C=CC(=O)c2c(O)c(N3CCC[C@@H]3CO)c(Cl)c(O)c21` the figure was 36% (inactive).
Then `Cc1cc(C(=O)O)c(C)c2c1sc1ccccc12`, with 81% (active); and `COc1cccc2c1OC(c1ccc(Cl)cc1)C([N+](=O)[O-])=C2` (stereo not given), with 95% (active); and `CC1=C(C(=O)Nc2cccc(Cl)c2)C(c2ccccc2F)C(C(=O)Nc2cccc(Cl)c2)=C(C)N1`, with 36% (inactive).
Regarding `Cc1ccc(C2C(O)=C(c3ccccc3)Sc3ccc(C)cc32)cc1` (stereo not given), the growth inhibition is 51% (inactive).
Turning to `CC(=O)Oc1ccc(C)c(C(C)C(Cl)(Cl)Cl)c1` (stereo not given), the growth inhibition is 13% (inactive).
With `CCCC(=O)Oc1ccc(-c2ccc(Br)cc2)cc1` the figure was 93% (active); with `CCCCC#CCOC(=O)c1cc([N+](=O)[O-])cc([N+](=O)[O-])c1`, 99% (active); with `COC(=O)c1ccc(Cl)c(Cl)c1`, 0% (inactive).
Turning to `Cc1cc(Br)c2ccccc2c1N`, the growth inhibition was 42% (inactive).
Turning to `C=C1N(S(=O)(=O)c2ccc(C)cc2)C(=O)OCC12CCCC2`, the growth inhibition was 5% (inactive).
`CCCCCCCCN=C(N)c1ccc(C(=O)OCC2CCCCC2)cc1`: the growth inhibition is 99% (active).
Take `Nc1ccc2ccc3cccc4ccc1c2c34`: the growth inhibition is 99% (active).
Regarding `C=C(Br)CN(CC(=C)Br)C(C)=O`, the growth inhibition is 24% (inactive).
With `[Ce+3].[Cl-].[O-]/N=C(\c1ccccc1)c1ccccn1.[O-]/N=C(\c1ccccc1)c1ccccn1.[O-]/N=C(\c1ccccc1)c1ccccn1` the figure was 32% (inactive); with `O=CCCCc1cc2c(cc1Br)CCC2`, 82% (active); with `C1=C(CC2=C[P+](c3ccccc3)(c3ccccc3)C=C(c3ccccc3)O2)OC(c2ccccc2)=C[P+]1(c1ccccc1)c1ccccc1`, 98% (active).
As to `CC/C=C(\C)CC(C)O` (stereo not given), the growth inhibition was 9% (inactive).
As for `CCC(c1ccc(Cl)cc1)C(C#N)c1ccc(Cl)cc1` (stereo not given), the growth inhibition is 12% (inactive).
With `CN1/C(=C/C=C/C(I)=C/C=C/C2=[N+](C)c3ccccc3C2(C)C)C(C)(C)c2ccccc21` the figure was 71% (active).
Then `Nc1ccc(N)c2c1C(=O)c1ccccc1C2=O`, with 3% (inactive); and `CN1C=COC1N=C1CCCCC1` (stereo not given), with 0% (inactive); and `Clc1ccc(Cc2nc3ccccc3s2)c(Cl)c1`, with 89% (active).
As to `O=CC1(c2ccc(Cl)cc2)NC(=O)NC1=O` (stereo not given), the growth inhibition was -14% (inactive).
For the compound `O=C(CSc1nnc(-c2ccc(N=Cc3ccc(Cl)cc3)cc2)o1)Nc1ccc(Cl)cc1Cl`, the growth inhibition was 99% (active).
Turning to `O=C(Oc1ccccc1)C1CCCCC1C(=O)Oc1ccccc1` (stereo not given), the growth inhibition is 33% (inactive).
As for `O=C(O)Cc1ccc2c(c1O)C(=O)c1ccccc1C2=O`, the growth inhibition was 7% (inactive).
`O=[N+]([O-])c1cccc(F)c1O`: the growth inhibition is 65% (inactive).
Then `CCc1nc2c(O)ccc(O)c2nc1C`, with -10% (inactive); and `COC(=O)N/N=C(/CC1(O)C(=O)Nc2ccccc21)c1ccc(Cl)cc1Cl` (stereo not given), with 97% (active).
